MRP reversal: reversal of MRP1-mediated doxorubicin resistance, primary screen, H69AR cells, doxorubicin co-treatment | H69AR cells + 2 uM doxorubicin, CellTiter-Glo, 72 h | differential viability (reversal), % at 10 µM | actives 0.04% (n = 85,000) | AID 602, 2007;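 active = viability drop by adding the cancer drug above about 55%, with treated viability meeting a 40% cutoff, limit read from the data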;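 also: larger differential means the compound sensitizes cells more to doxorubicin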
CYP2C9 activ: human CYP2C9 activators, primary screen, biochemical, luminescence; Cytochrome P450 2C9 (Homo sapiens), P11712; recombinant CYP2C9, luciferin-H conversion; stronger effect = higher value; factor 1 = untreated enzyme, 0 = blocked; activation factor at 5 µM; actives 1.4% (n = 96,000);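 active = activation factor of 2 or more for CYP2C9 at a 5 µM dose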
CYP2C19 activ: human CYP2C19 activators, primary screen, biochemical, luminescence; Cytochrome P450 2C19 (Homo sapiens), P33261; recombinant CYP2C19, luciferin-H EGE luminescence; stronger effect = higher value; 0 = fully inhibited enzyme, 1 = untreated enzyme; activation factor at 5 µM; 96,000 tested, under 10 active;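 active = activation factor of at least 2 at 5 µM in the primary screen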
Target sequence (P33261 whole entry, looked up): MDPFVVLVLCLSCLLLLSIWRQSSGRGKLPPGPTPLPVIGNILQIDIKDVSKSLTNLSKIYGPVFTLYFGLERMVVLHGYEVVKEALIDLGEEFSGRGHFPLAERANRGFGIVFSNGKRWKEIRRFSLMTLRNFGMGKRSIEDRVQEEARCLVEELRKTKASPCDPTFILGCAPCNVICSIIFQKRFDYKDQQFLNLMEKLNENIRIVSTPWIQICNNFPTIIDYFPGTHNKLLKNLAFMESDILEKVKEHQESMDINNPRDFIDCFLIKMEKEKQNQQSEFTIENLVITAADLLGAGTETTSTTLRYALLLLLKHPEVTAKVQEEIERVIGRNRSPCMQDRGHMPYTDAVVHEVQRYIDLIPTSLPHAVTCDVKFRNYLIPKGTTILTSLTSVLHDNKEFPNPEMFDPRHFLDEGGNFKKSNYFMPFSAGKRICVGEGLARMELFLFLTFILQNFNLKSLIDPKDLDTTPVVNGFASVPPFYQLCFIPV
CYP2C19 inhib: blockers of cytochrome P450 2C19 activity – biochemical, luminescence, ADME assay, primary screen | CYP2C19 Supersomes, luciferin-H EGE luminescence, 30 min | inhibition, % at 5 µM | actives 21% (n = 96,000) | AID 778, 2007;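 active = CYP2C19 inhibition above a set limit at 5 µM in the primary screen, cut at about 50% in these data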
CYP2C9 inh: blockers of cytochrome P450 2C9 activity – biochemical, luminescence, ADME assay, primary screen; P11712; CYP2C9 Supersomes, luciferin-H conversion; inhibition, % at 5 µM; actives 20% (n = 96,000); AID 777, 2007;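 active = blocking of liver enzyme CYP2C9 beyond about 50% at 5 µM, limit read from the data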
MRP-1 activ: H69AR viability gain despite doxorubicin, primary screen, MRP-1 activator project, H69AR cells, CellTiter-Glo; viability rescue; viability increase, % at 10 µM; actives 0.61% (n = 140,000);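 active = viability gain under doxorubicin at or above a set limit, the compound median plus 3 SD, cut at about 4.7% in these data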;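 also: MRP-1 overexpressing cells given doxorubicin 25 µM after compound pretreatment; 18-22 h compound pretreatment then 72 h with doxorubicin before readout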
Each line names hits and unclear results; the compound was inactive in the other large screens. The list is not random: actives were taken first. Their share in the collection is about 21%.

O=C(COC(=O)C1=Cc2ccccc2OC1)NC1CCCC1	none (no result: MRP reversal)
CCOC(=O)c1c(NC(=O)c2ccco2)n(C2CCCCC2)c2nc3ccccc3nc12	CYP2C9 inh 54.8
CCc1cc2c(=O)n(-c3ccccc3)c(=S)[nH]c2s1	none
Cc1ccc(-c2nc(C3CCCN(S(=O)(=O)c4ccc(C)cc4)C3)no2)cc1 (stereo not given)	CYP2C19 inhib 58, CYP2C9 inh 57
O=C(COC(=O)c1ccccn1)Nc1ncc(C(F)(F)F)cc1Cl	none
O=C(/C=C/c1ccc([N+](=O)[O-])cc1)OCC(=O)N1c2ccccc2Sc2ccccc21	none (no result: MRP reversal, CYP2C9 activ, CYP2C19 activ, CYP2C19 inhib, CYP2C9 inh)
O=S(=O)(c1ccc(Cl)s1)N1CCN(Cc2ccccc2)CC1	CYP2C19 inhib 84, CYP2C9 inh 61 (no result: MRP reversal)
COC(=O)N/N=C/c1cc(Cl)cc(Cl)c1OCc1ccccc1	none (no result: MRP reversal, CYP2C9 activ, CYP2C19 activ, CYP2C19 inhib, CYP2C9 inh)
CCCOc1ccccc1C1CC(=O)NC(C)=C1C(=O)OCC(C)C (stereo not given)	CYP2C19 inhib 56
CCOC(=O)c1ccc(Nc2ncnc3ccc(C)cc23)cc1	none
COc1cc(/C=N/NC(=S)Nc2cccc(Cl)c2C)ccc1OCC(=O)N1CC(C)OC(C)C1 (stereo not given)	none (no result: MRP reversal, CYP2C9 activ, CYP2C19 activ, CYP2C19 inhib, CYP2C9 inh)
COc1ccccc1CNC(=O)c1cc2c(=O)n(C)c3ccccc3c2n1C	none (no result: CYP2C9 activ, CYP2C19 activ, CYP2C19 inhib, CYP2C9 inh, MRP-1 activ)
Cc1csc(=Nc2ccc(S(=O)(=O)N3CCOCC3)cc2)n1Cc1ccco1	CYP2C9 inh 64
CC(C)CC(=O)Nc1nc(=S)ss1	CYP2C9 inh 69
CCC(Sc1nc(-c2ccccc2)c(C#N)c(=O)[nH]1)C(=O)Nc1cc(C)on1 (stereo not given)	CYP2C9 inh 83, MRP-1 activ 11
CCOc1ccc(NC(=O)C2CC(=O)N(C(C)C)C2)cc1 (stereo not given)	none
Cc1ccc2c(c1)N(C(=O)CCC(=O)O)CCO2	none (no result: MRP reversal, CYP2C9 activ, CYP2C19 activ, CYP2C19 inhib, CYP2C9 inh)
CC(/C=C1\N=C(SCc2ccccc2)SC1=O)=C\c1ccccc1	none (no result: MRP reversal, CYP2C9 activ, CYP2C19 activ, CYP2C19 inhib, CYP2C9 inh)
CC1=C(C(=O)OC(C)C)C(c2ccccc2Cl)CC(=O)N1 (stereo not given)	CYP2C19 inhib 87
O=C(c1ccc2snnc2c1)N1CCOCC1	none
Cc1cc(-c2cc(N)n(-c3ccccc3)n2)c(C)n1C1CCCC1	none
COc1ccc(CC(=O)Nc2cccc(-c3nnc(-c4ccc(C)cc4)o3)c2)cc1OC	none (no result: MRP reversal, CYP2C9 activ, CYP2C19 activ, CYP2C19 inhib, CYP2C9 inh)
CCOC(=O)C1CCC(CN(Cc2ccccc2C)S(=O)(=O)c2ccc([N+](=O)[O-])cc2)CC1 (stereo not given)	none (no result: MRP reversal, CYP2C9 activ, CYP2C19 activ, CYP2C19 inhib, CYP2C9 inh)
Cc1nn(-c2ccccc2)c(C)c1/C=N/NC(=O)c1cc(-c2cccc3ccccc23)n[nH]1	none (no result: MRP reversal, CYP2C9 activ, CYP2C19 activ, CYP2C19 inhib, CYP2C9 inh)
Cc1ccc2cc(CN(Cc3ccc(F)cc3)Cc3nnnn3C3CCCC3)c(=O)[nH]c2c1	none
CCOC(=O)C1CCCN(CCC(C)c2ccccc2)C1 (stereo not given)	CYP2C19 inhib 58
C=CCN(CCNP(=O)(OCC)OCC)CP(=O)(OCC)OCC	none
O=C(CSCc1ccccc1)NNC(=S)Nc1cccc(Cl)c1Cl	CYP2C9 inh 87 (no result: MRP reversal)
CCCCOc1ccccc1NC(=O)CC1SC(=NCC)N(CC)C1=O (stereo not given)	CYP2C19 inhib 69
COC(=O)C(CC(C)C)NC(=O)CSc1nc(-c2ccccc2)c(C#N)c(=O)[nH]1 (stereo not given)	CYP2C19 inhib 65, CYP2C9 inh 88, MRP-1 activ 11
CC(OC(=O)c1cccs1)C(=O)NCc1cccs1 (stereo not given)	CYP2C19 inhib 95.2, CYP2C9 inh 62.0
COC(=O)C1=C(C)N(C)C(C)=C(C(=O)OC)C1c1ccc(F)c(Br)c1	CYP2C19 inhib 65, CYP2C9 inh 94
Cc1c(Br)c([N+](=O)[O-])nn1CC(=O)NCc1cccnc1	CYP2C19 inhib 90, CYP2C9 inh 68
CCOc1ccc(C2C=C(c3ccc(C)cc3)Nc3ncnn32)cc1 (stereo not given)	none
O=C(O)CNC1=NCCC1	none (no result: MRP-1 activ)
Cc1ccc(C=NCc2ccncc2)c(O)c1	CYP2C19 inhib 76, CYP2C9 inh 72
O=C1CN=C(Nc2ccccc2Cl)N1Cc1ccc2c(c1)OCO2	none (no result: CYP2C9 activ, CYP2C19 activ, CYP2C19 inhib, CYP2C9 inh)
CC1CCCC(NC(=O)Cn2cc3c(n2)CCCCC3)C1C (stereo not given)	none
O=C(Nc1nccs1)c1cccc(NC(=O)C2CC2)c1	none
CCOC(=O)c1sc(=S)n(-c2cccc(C(F)(F)F)c2)c1SC	CYP2C9 inh 60.7 (no result: MRP reversal)
Cc1cc(-c2ccco2)n(CC(=O)NCCCc2ccccc2)n1	none
COc1ccc2cc(C(C)=O)c(=O)oc2c1	none (no result: MRP reversal, CYP2C9 activ, CYP2C19 activ, CYP2C19 inhib, CYP2C9 inh)
CS(=O)(=O)N(CCc1ccccc1)CC(=O)Nc1ccc(OCc2ccccc2)cc1	none (no result: MRP reversal)
COc1ccc(S(=O)(=O)NCCC(=O)NCc2ccc(F)cc2)cc1	CYP2C9 activ 2.8
Cc1cc(NC(=O)CN2CCN(c3ccc(O)cc3)CC2)no1	none
c1ccc(-c2nc3cc(Oc4ccc5oc(-c6ccccn6)nc5c4)ccc3o2)nc1	none (no result: CYP2C9 activ, CYP2C19 activ, CYP2C19 inhib, CYP2C9 inh, MRP-1 activ)
CCCCOCCCNS(=O)(=O)c1ccccc1	none
COC(=O)c1ccc(CSc2nnc(-c3ccncc3)n2Cc2ccccc2)o1	CYP2C19 inhib 87, CYP2C9 inh 74
Cc1sc2nc(CSc3ccc([N+](=O)[O-])c(C(F)(F)F)c3)[nH]c(=O)c2c1C	none (no result: MRP reversal, CYP2C9 activ, CYP2C19 activ, CYP2C19 inhib, CYP2C9 inh)
CCN(CC)c1ccc(/C=N/NC(=O)Nc2nonc2N)cc1	none (no result: MRP reversal, CYP2C9 activ, CYP2C19 activ, CYP2C19 inhib, CYP2C9 inh)
CCc1ccc(S(=O)(=O)NCCc2csc(-c3cccnc3)n2)s1	CYP2C19 inhib 94, CYP2C9 inh 89
CCN(CC(=O)NC(C)C)C(=O)c1ccc(Cl)cc1	MRP-1 activ 6.0 (no result: MRP reversal, CYP2C9 activ, CYP2C19 activ, CYP2C19 inhib, CYP2C9 inh)
CCC1C(=O)N(C)CCc2ccccc21 (stereo not given)	none (no result: MRP reversal, CYP2C9 activ, CYP2C19 activ, CYP2C19 inhib, CYP2C9 inh)
CCOC(=O)C1=C(O)/C(=C\c2ccc(CNC(=O)C(=O)Nc3ccccc3)o2)N=C1C	none
O=C(CSc1ncn(-c2ccccc2)n1)Nc1nc(-c2ccccc2)cs1	none (no result: CYP2C9 activ, CYP2C19 activ, CYP2C19 inhib, CYP2C9 inh)
CC(NC(=O)CCSc1nc(-c2ccc3c(c2)OCO3)cc(C(F)(F)F)n1)c1ccccc1 (stereo not given)	CYP2C19 inhib 80.7, CYP2C9 inh 83.4
Nc1ccc2c(c1)C(=O)N(CCCC(=O)O)C2=O	none
COc1cc(CNc2nc(C)c([N+](=O)[O-])c(C)c2C#N)cc(OC)c1OC	none (no result: MRP reversal, CYP2C9 activ, CYP2C19 activ, CYP2C19 inhib, CYP2C9 inh)
O=[N+]([O-])c1ccc2c(c1)C(N1CCOCC1)/C(=C/COc1ccc(F)cc1)O2 (stereo not given)	CYP2C19 inhib 84, CYP2C9 inh 54 (no result: MRP reversal)
CCCCCCn1c(=O)c(-c2ccccc2)c(O)c2ccccc21	CYP2C9 inh 76
Cc1ccc(Cn2c(-c3nonc3N)nc3ccccc32)cc1	none (no result: MRP reversal)
Cc1noc(C)c1S(=O)(=O)Nc1ccc(C(=O)NCCc2ccccc2)cc1	CYP2C9 inh 60 (no result: MRP reversal)
